According to PubChem BioAssay (NCI):
This is part of a sample that, as a whole, favours compounds with a hit. Of some 79,000 tested, about 15% had one in any assay. Calls of active or inactive are those of the source. No stated cut-off is given here; in the data, active means growth inhibition above about 70%; inactive means the rest.

How the values were obtained:
[1] = NCI Yeast Anticancer Drug Screen. Data for the rad50 strain (AID 155);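 further: 0% = growth of vehicle-only cultures of the same strain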; settings: S. cerevisiae rad50 strain growth inhibition; at 50.0 µM; stronger effect = higher value
In short: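 Relative growth inhibition (compound vs vehicle) was measured in yeast with a defined repair-gene alteration.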

[2] = NCI Yeast Anticancer Drug Screen. Data for the mec2-1 strain (AID 157); settings: S. cerevisiae mec2-1 strain, at 50.0 µM, stronger effect = higher value
In short: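 Strain: mec2-1 (DNA repair/cell cycle alteration). Compound exposure, then growth measured; inhibition expressed relative to vehicle.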

[3] = NCI Yeast Anticancer Drug Screen. Data for the sgs1 mgt1 strain (AID 161);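 further: 0% = growth of cultures given vehicle only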; settings: S. cerevisiae sgs1 mgt1 strain, at 50.0 µM, stronger effect = higher value
In short: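 Read-out: growth inhibition vs vehicle controls. Cells: mutant yeast strain deficient in DNA damage repair.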

[4] = NCI Yeast Anticancer Drug Screen. Data for the cln2 rad14 strain (AID 165);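 further: 0% = growth equal to vehicle treated cultures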; settings: S. cerevisiae cln2 rad14 strain, at 50.0 µM, stronger effect = higher value
In short: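 Compounds are applied to the cln2 rad14 yeast strain, and growth is then compared with that of vehicle-treated cultures to give inhibition.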

[5] = NCI Yeast Anticancer Drug Screen. Data for the bub3 strain (AID 167); settings: S. cerevisiae bub3 mutant strain, at 50.0 µM, stronger effect = higher value
In short: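 Screening used yeast with an engineered genetic alteration affecting cell cycle control. Compound-exposed cultures were compared with vehicle cultures, and reduced growth was taken as inhibition.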

[6] = NCI Yeast Anticancer Drug Screen. Data for the mlh1 rad18 strain (AID 175); settings: S. cerevisiae mlh1 rad18 strain growth inhibition; at 50.0 µM; stronger effect = higher value
In short: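 Read-out is yeast growth inhibition, calculated against vehicle-only controls. The compound was applied to a strain engineered with DNA damage repair alterations.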

Measured: growth inhibition

N=c1ccc([N+](=O)[O-])cn1O
inactive: [1] 13.4% | [2] 11.7% | [3] -2% | [4] -41.5% | [5] -2.8% | [6] 1.95%

O=C1C=CC2(CC=CCC2)CC1 (centres undefined)
inactive: [1] 5.25% | [2] -8.4% | [3] -1.6% | [4] -23.4% | [5] -11.8% | [6] 0.55%

CCN(CC)CCOCC(=O)Nc1ccccc1C
inactive: [1] -17.3% | [2] 4.8% | [3] 4.95% | [4] -37.5% | [5] 22.8% | [6] 26.6%

CCC(/C=C/c1ccccc1)=N\NC(=O)c1ccc(C)cc1
inactive: [1] 9.4% | [2] 10.7% | [3] 11.7% | [4] -4.05% | [5] 15.5% | [6] 5.25%

O/N=C1/C(=C/c2ccc(F)cc2)CCCC1C(NO)c1ccc(F)cc1 (centres undefined)
inactive: [1] -3.9% | [2] -22.1% | [3] -8.05% | [4] 3.35% | [5] -6% | [6] -17.7%

CCOCCOC(=O)c1ccc(C(N)=NC2CCCCC2)cc1
inactive: [1] 0.05% | [2] -2.4% | [3] 3.75% | [4] -4.1% | [5] 0.1% | [6] -1.4%

CC(C)C(NC(=O)C1CCCN1)P(=O)(O)O (centres undefined)
inactive: [1] 10.1% | [2] 1.7% | [3] 4.55% | [4] -10.8% | [5] 5% | [6] 5.9%

CN1CC2(C)OC3(CC2(C)N1C)N(C)N(C)CC3(C)O (centres undefined)
inactive: [1] -12.2% | [2] -1.9% | [3] -12.8% | [4] 40% | [5] 11.8% | [6] -8.95%

CN=C1SC(C)(C)NN1C
inactive: [1] 9.2% | [2] 1.85% | [3] 4.35% | [4] -32% | [5] -6.4% | [6] 12.8%

CSc1nc2nc[nH]c2c(=O)[nH]1
inactive: [1] 3.45% | [2] 0.3% | [3] -16.2% | [4] -14.2% | [5] -1.85% | [6] -3.65%

CSC1NC(c2ccccc2)=C(C#N)C(=O)N1C1OCC(OC(C)=O)C(OC(C)=O)C1OC(C)=O (centres undefined)
inactive: [1] -9.1% | [2] -15.6% | [3] -39.2% | [4] 4.75% | [5] 3.4% | [6] -1.5%

O=C(NN1C(=O)c2cccc3cccc(c23)C1=O)NN1C(=O)c2cccc3cccc(c23)C1=O
active: [1] 98.2% | [2] 99.4% | [3] 98.2% | [4] 99.5% | [5] 99.2% | [6] 99%

OCC1C2C=CC1CC2 (centres undefined)
inactive: [1] -1.4% | [2] -1.8% | [3] 15.2% | [4] -0.85% | [5] 11.7% | [6] -2.7%

NC1CCC(P(=O)(O)O)CC1 (centres undefined)
inactive: [1] -0.35% | [2] 3.45% | [3] -4.75% | [4] -9.65% | [5] -6.2% | [6] -5.1%

CCOC(=O)COc1cc2c(cc1C(C)c1ccc(OCc3ccccc3)c(OC)c1)OCO2 (centres undefined)
inactive: [1] -0.95% | [2] -7.55% | [3] -9.7% | [4] 10.6% | [5] -7.4% | [6] -6.3%

O=C(COc1cccc(C(=O)O)c1)Nc1ccccc1
inactive: [1] 3.5% | [2] 7.9% | [3] 12.4% | [4] -1.4% | [5] 50.8% | [6] 8%

COC(=O)CCCCCCCCC(=O)OC
inactive: [1] 8.9% | [2] 33.8% | [3] 8.8% | [4] 8.95% | [5] 25.8% | [6] 7.15%

O=C1C(Cl)C(c2ccc(O)cc2)N1n1cnc2ccccc2c1=O (centres undefined)
inactive: [1] 56.6% | [2] 37.9% | [3] 59.4% | [4] 31.9% | [5] 32.8% | [6] 36.6%

c1ccc2c(c1)CCc1ccccc1N2
inactive: [1] 1.65% | [2] 13.8% | [3] -28.9% | [4] 6.45% | [5] 15.1% | [6] -3.4%
